Results published in PubChem BioAssay (NCATS).
Records with an inconclusive call do not appear. The source made the active and inactive calls. Unless noted, calls follow the shape of the dose curve; as a rule, active = well fitted curve in the direction sought with a large enough effect; inconclusive = small, poorly fitted or top-dose-only effect, or another doubt; inactive = no such curve, though single readings can be large; an effect the other way counts as inactive or inconclusive.

Columns and labels:
[1] = target: DNA repair nuclease/redox regulator APEX1 (Homo sapiens) (UniProt P27695); experiment: qHTS Validation Assay for Inhibitors of the Human Apurinic/apyrimidinic Endonuclease 1 (APE1) (AID 1705;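 also: TAMRA fluorescence gain over two minutes as APE1 cuts a quenched THF abasic duplex; series mostly up to about 57 µM; % is scaled to controls: 0 for no effect and ±100 for the full control effect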)
How it was run: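 qHTS, 1536-well. APE1 + cpd 15 min RT → 50 nM TAMRA/BHQ-2 THF-abasic dsDNA substrate → kinetic fluorescence, 3 reads/60 s; delta(read3−read1) = reaction progress. No-enzyme buffer = negative control.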

[2] = Counterscreen for APE1 Inhibitors: Fluorescent Dye Displacement Validation Assay (AID 1707);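 also: plate controls were ThO with dsDNA and no compound for no effect and ThO without dsDNA for full effect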
How it was run: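 Thiazole Orange displacement from dsDNA: 250 nM ThO with 50 nM TAMRA-labelled abasic-site (tetrahydrofuran) duplex in 50 mM Tris-HCl pH7.5, 50mM NaCl, 2 mM MgCl2, 0.01% Tween-20. Loss of endpoint fluorescence (ex 480 nm, em 540 nm) flags DNA binders.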

[3] = target: Endonuclease 4 (Escherichia coli (strain K12)) (UniProt P0A6C1); experiment: Counterscreen for APE1 Inhibitors: qHTS Validation Assay for Inhibitors of Endonuclease IV (AID 1708); also: % is scaled to controls: 0 for no effect and ±100 for the full control effect
How it was run: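 Cleavage of a quenched abasic-site DNA duplex (50 nM, 5'-TAMRA, 3'-BHQ-2) by 2 nM enzyme is followed as fluorescence increase. Compounds are preincubated with enzyme 15 min at room temperature before substrate addition.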

[4] = qHTS for differential inhibitors of proliferation of Plasmodium falciparum line 7G8 (AID 1815);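 also: potency is read from the fitted curve at half-maximal effect; parasite growth measured after three days of incubation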
[5] = qHTS for differential inhibitors of proliferation of Plasmodium falciparum line GB4 (AID 1816); conditions: Potency: Plasmodium falciparum GB4 proliferation inhibition;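 also: potency is read from the fitted curve at half-maximal effect; parasite growth measured after 72 h incubation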
[6] = qHTS for differential inhibitors of proliferation of Plasmodium falciparum line 3D7 (AID 1876); also: potency is read from the fitted curve at half-maximal effect
[7] = qHTS for differential inhibitors of proliferation of Plasmodium falciparum line W2 (AID 1883); conditions: Potency: Plasmodium falciparum W2 proliferation inhibition;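 also: potency is read from the fitted curve at half-maximal effect; parasites grown with compound for 72 h before lysis and staining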
[8] = target: Ferritin light chain (Equus caballus) (UniProt P02791); experiment: qHTS Validation Assay for Identification of Novel General Anesthetics (AID 2323); also: series mostly up to about 77 µM; % is scaled to controls: 0 for no effect and ±100 for the full control effect
How it was run: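 Fluorescence at 535 nm (excitation 380 nm) reported loss of 1-AMA binding to horse-spleen apoferritin (10 uM) in PBS with 50% saturated 1-aminoanthracene, after 10 min room-temperature incubation with compound; values from Hill fits of normalized response.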

[9] = target: ATP-dependent DNA helicase Q1 (Homo sapiens) (UniProt P46063); experiment: qHTS Validation Assay for Inhibitors of RecQ-Like Dna Helicase 1 (RECQ1) (AID 2353);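 also: plate controls were DMSO vehicle for no effect and enzyme-free control for full effect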
How it was run: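 50 nM RECQ1T1 preincubated 15 min with compound in Tris pH 8.0 buffer with MgCl2, DTT, Tween-20 and 2.5 ug/ml poly(dI-dC); started with 200 nM TAMRA/BHQ-2 forked duplex and 2 mM ATP. Unwinding read as fluorescence (525/598 nm), two reads 2 h apart.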

[10] = target: RecQ-like DNA helicase BLM (Homo sapiens) (UniProt P54132); experiment: qHTS Validation Assay for Inhibitors of Bloom's syndrome helicase (BLM) (AID 2364);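 also: plate controls were DMSO vehicle for no effect and enzyme-free control for full effect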
How it was run: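 50 nM BLM preincubated 15 min at room temperature with compound in pH 8.0 Tris buffer containing 2.5 ug/ml poly(dI-dC); started with 200 nM TAMRA/BHQ-2 forked duplex and 2 mM ATP (final). Unwinding read as TAMRA fluorescence increase, two reads 2 h apart.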

[11] = Validation screen for small molecules that induce DNA re-replication in MCF 10A normal breast cells (AID 463097); also: 0% is about no effect; nearly all actives have a fitted effect of over 60% in size
How it was run: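 Image-based qHTS: normal breast cells are incubated with compound for 48 hr, stained with Hoechst, and scanned for total nuclear fluorescence. Compounds raising the fraction of nuclei with elevated DNA content count as re-replication inducers.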

[12] = Quantitative high throughput screen for delayed death inhibitors of the malarial parasite plastid, 48 hour incubation (AID 488752); also: % is scaled to controls: 0 for no effect and ±100 for the full control effect; nearly all actives have a fitted effect of over 65% in size
How it was run: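 One parasite generation (48 h, 37 C, 5% CO2) of luciferase-reporter P. falciparum in erythrocytes is run with test compound; decreased luminescence indicates inhibited growth.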

[13] = target: M-phase phosphoprotein 8 (Homo sapiens) (UniProt Q99549); experiment: qHTS Validation Assay for Inhibitors for MPP8 Chromodomain Interactions with Methylated Histone Tails (AID 488949);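 also: 50 nM MPP8 with 50 nM peptide preformed then compounds added for 30 min; AlphaScreen signal from MPP8 chromodomain bound to biotinylated H3K9me3 peptide; top concentration of the series differs between compounds; % is scaled to controls: 0 for no effect and ±100 for the full control effect; nearly all actives have a fitted effect of over 55% in size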
How it was run: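 50 nM MPP8 + 50 nM b-H3K9me3 peptide, PBS pH 7.4/0.01% Tween-20, 30 min RT; + cpd 30 min RT; + AlphaScreen donor/Ni-chelate acceptor beads 10 ug/mL final, 30 min dark; luminescence read.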

[14] = target: Transient receptor potential cation channel subfamily V member 1 (Homo sapiens) (UniProt Q8NER1); experiment: HTS Assay for Compounds that Act as Enhancers of the Vanilloid Receptor 1 (AID 488979); also: 0% is about no effect
How it was run: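 TRPV1 cells loaded with Fluo-8 calcium dye; compound added and Ca2+ signal (ex 480/em 520 nm) followed 3 min, then capsaicin at EC20 added and read 2 more min to detect enhancement.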

[15] = target: Thyrotropin receptor (Homo sapiens) (UniProt P16473); experiment: qHTS Assay for Antagonists of the Thyroid Stimulating Hormone Receptor (AID 488980); also: series mostly up to about 58 µM; 0% is about no effect
How it was run: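 Readout is cAMP by HTRF competition between cellular cAMP and cAMP-d2 for a cryptate-labelled antibody. Antagonism was assessed in TSHR-transfected HEK293 cells stimulated with 4 nM TSH (EC80, final) in the presence of RO 20-1724.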

[16] = target: Thyrotropin-releasing hormone receptor (Homo sapiens) (UniProt P34981); experiment: qHTS for Small Molecule Agonists and Allosteric Enhancers of Human TRH Receptor: Validation Screen for Agonists (AID 493127;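 active = calcium activation more than 3 SD above the typical response in the agonist read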;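 also: intracellular calcium rise by fluo-8 fluorescence before TRH EC20 addition; 0% is about no effect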); conditions: TRH receptor agonist cell assay; at 2 µM; active compounds read high
How it was run: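 Gq-coupled calcium mobilization in TRHR cells after compound addition, monitored kinetically with fluo-8 dye on an FDSS reader.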

[17] = target: Galactokinase (Homo sapiens) (UniProt P51570); experiment: qHTS Validation Assay for Inhibitors of Human Galactokinase (GALK) (AID 493189); also: 0% is about no effect
How it was run: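 5 nM GALK / 100 uM galactose / 35 uM ATP, 20 mM HEPES pH8.0, 5 mM MgCl2, 60 mM NaCl, 1 mM DTT, 0.01% BSA (final). RT 1 h; Kinase-Glo Plus luminescence.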

[18] = Validation screen for small molecules that induce DNA re-replication in SW480 colon adenocarcinoma cells (AID 504364); also: 0% is about no effect
How it was run: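 Cells are treated 48 hr with test compound, stained 40 min with Hoechst at 37 C, and scanned for nuclear fluorescence; compounds inducing re-replication increase nuclei with elevated intensity.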

[19] = target: Voltage-gated inwardly rectifying potassium channel KCNH2 (Homo sapiens) (UniProt Q12809); experiment: qHTS Assay for Small Molecule Inhibitors of the Human hERG Channel Activity (AID 588834);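 also: potency is read from the fitted curve at half-maximal effect; lower thallium flux fluorescence means stronger hERG block; nearly all actives have a fitted effect of over 50% in size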
How it was run: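 hERG-BacMam U2OS, 2000 cells/well; 0.7X FluxOR loading 1 hr RT dark; cpd ~10 min 37 °C; stim buffer; FDSS fluorescence 2 min @ 1 s; AC50 Hill fit.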

Galactokinase (Homo sapiens), sequence (P51570 whole entry, looked up): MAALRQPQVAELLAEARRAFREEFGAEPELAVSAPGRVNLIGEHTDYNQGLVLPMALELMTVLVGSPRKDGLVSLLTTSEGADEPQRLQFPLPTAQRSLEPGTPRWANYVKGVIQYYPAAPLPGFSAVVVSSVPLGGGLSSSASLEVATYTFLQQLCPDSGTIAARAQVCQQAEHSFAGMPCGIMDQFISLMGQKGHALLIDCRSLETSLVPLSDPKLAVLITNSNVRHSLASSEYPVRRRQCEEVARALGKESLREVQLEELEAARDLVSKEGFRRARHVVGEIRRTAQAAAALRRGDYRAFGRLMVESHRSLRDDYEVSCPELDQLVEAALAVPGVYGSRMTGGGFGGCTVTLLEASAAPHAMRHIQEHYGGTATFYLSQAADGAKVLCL
M-phase phosphoprotein 8 (Homo sapiens), sequence (Q99549 whole entry, looked up): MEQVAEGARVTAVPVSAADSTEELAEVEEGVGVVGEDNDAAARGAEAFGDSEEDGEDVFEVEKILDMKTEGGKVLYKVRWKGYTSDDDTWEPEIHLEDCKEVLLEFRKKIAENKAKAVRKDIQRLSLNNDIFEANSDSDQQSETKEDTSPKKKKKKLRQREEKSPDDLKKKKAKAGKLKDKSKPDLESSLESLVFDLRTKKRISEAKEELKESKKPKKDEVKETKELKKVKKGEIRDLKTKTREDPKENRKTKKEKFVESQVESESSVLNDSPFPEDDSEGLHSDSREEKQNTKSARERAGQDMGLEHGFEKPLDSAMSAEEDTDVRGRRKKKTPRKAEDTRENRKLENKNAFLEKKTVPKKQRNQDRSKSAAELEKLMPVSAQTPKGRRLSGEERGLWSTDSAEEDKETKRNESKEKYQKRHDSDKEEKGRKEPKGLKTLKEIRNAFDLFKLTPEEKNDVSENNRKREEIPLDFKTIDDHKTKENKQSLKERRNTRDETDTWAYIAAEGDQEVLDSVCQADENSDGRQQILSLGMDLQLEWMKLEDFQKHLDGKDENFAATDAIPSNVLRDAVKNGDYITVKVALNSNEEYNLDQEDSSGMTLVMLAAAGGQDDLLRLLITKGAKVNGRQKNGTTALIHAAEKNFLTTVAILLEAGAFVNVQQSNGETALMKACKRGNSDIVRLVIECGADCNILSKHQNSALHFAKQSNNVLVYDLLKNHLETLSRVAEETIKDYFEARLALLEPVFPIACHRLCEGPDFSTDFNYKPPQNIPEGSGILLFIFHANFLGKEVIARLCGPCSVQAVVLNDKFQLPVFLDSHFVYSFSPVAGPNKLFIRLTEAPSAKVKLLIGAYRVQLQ
Voltage-gated inwardly rectifying potassium channel KCNH2 (Homo sapiens), sequence (Q12809 whole entry, looked up): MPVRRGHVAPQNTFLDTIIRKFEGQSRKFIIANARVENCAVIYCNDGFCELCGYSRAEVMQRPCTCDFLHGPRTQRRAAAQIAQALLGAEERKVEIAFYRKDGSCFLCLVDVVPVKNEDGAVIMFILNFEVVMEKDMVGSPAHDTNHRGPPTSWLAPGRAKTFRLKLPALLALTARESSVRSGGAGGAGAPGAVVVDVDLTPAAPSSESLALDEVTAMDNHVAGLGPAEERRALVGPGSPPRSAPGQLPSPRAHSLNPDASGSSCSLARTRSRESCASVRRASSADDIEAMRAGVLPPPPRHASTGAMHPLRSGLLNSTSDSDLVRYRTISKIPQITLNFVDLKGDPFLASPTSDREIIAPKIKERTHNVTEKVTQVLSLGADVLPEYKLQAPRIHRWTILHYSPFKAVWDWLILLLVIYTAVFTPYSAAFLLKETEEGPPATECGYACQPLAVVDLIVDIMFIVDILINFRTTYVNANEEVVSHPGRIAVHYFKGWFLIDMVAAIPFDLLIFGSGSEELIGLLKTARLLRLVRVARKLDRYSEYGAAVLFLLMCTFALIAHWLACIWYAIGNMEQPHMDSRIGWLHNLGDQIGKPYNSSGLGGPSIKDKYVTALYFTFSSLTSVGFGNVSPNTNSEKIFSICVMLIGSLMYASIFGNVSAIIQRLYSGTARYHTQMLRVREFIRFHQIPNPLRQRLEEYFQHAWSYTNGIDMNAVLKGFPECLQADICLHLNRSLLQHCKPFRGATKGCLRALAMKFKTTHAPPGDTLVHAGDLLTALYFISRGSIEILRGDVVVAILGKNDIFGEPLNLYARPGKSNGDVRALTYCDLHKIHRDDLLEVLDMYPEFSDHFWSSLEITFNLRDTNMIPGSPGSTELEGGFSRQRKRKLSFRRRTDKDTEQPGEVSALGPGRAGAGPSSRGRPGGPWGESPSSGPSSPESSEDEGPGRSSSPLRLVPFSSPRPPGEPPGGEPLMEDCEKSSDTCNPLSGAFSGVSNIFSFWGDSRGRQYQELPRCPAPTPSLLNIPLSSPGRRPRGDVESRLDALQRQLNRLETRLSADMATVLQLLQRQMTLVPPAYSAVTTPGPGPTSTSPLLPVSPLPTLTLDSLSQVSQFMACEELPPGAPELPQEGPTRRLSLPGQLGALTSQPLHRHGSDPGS
ATP-dependent DNA helicase Q1 (Homo sapiens), sequence (P46063 whole entry, looked up): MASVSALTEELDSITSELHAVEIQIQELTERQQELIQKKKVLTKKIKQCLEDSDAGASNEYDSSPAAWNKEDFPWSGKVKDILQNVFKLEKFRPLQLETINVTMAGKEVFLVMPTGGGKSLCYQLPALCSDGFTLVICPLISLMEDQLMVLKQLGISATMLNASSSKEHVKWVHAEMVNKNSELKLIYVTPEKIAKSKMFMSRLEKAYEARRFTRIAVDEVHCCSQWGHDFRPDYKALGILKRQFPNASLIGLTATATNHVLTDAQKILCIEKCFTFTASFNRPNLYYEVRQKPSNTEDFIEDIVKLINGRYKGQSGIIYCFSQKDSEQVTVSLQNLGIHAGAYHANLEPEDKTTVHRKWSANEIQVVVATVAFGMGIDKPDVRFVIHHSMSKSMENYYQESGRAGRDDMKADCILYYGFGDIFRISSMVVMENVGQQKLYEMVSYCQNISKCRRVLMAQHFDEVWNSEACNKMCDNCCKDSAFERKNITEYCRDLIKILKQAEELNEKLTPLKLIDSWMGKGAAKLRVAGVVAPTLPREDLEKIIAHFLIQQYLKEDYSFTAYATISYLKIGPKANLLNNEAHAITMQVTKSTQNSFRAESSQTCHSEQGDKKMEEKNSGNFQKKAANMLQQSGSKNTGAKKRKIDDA
Thyrotropin receptor (Homo sapiens), sequence (P16473 whole entry, looked up): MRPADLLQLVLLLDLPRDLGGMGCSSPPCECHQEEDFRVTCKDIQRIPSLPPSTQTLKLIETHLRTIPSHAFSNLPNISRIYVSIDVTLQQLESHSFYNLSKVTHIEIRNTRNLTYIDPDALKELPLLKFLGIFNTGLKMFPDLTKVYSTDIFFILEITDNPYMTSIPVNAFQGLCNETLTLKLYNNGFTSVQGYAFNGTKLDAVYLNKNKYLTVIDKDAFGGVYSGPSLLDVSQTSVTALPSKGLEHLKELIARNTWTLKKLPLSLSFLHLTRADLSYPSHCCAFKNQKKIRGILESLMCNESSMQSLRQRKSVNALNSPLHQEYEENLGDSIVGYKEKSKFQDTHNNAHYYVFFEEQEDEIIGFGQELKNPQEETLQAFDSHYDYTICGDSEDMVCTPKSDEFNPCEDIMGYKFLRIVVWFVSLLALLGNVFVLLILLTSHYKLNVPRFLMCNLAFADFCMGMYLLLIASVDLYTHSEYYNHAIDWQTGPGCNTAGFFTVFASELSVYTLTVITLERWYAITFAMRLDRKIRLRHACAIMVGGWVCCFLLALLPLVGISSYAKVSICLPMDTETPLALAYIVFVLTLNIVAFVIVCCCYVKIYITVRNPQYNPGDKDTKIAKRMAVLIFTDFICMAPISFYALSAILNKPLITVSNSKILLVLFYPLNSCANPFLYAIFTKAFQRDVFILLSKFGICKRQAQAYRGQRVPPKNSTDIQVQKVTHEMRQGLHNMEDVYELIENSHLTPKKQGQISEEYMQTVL
Transient receptor potential cation channel subfamily V member 1 (Homo sapiens), sequence (Q8NER1 whole entry, looked up): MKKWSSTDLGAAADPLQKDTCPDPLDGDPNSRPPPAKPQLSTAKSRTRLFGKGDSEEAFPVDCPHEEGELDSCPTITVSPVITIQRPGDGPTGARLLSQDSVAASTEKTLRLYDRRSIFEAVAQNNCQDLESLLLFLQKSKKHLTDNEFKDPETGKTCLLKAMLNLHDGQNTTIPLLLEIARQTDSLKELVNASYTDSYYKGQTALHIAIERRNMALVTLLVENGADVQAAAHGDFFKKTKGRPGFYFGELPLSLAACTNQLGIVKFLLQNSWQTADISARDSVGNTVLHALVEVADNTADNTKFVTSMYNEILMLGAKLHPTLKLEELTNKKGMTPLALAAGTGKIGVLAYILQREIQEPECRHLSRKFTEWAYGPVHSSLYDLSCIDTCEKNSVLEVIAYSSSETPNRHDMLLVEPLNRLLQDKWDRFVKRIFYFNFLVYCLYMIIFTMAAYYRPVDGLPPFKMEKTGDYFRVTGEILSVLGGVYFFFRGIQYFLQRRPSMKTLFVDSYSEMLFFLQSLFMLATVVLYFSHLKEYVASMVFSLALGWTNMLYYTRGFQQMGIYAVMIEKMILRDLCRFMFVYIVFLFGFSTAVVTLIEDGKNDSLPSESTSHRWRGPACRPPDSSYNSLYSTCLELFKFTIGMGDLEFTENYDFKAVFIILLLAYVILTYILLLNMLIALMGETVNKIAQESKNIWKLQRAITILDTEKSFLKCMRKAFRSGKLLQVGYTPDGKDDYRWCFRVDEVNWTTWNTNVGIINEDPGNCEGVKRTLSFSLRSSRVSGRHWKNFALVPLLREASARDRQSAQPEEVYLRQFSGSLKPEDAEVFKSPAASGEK
Thyrotropin-releasing hormone receptor (Homo sapiens), sequence (P34981 whole entry, looked up): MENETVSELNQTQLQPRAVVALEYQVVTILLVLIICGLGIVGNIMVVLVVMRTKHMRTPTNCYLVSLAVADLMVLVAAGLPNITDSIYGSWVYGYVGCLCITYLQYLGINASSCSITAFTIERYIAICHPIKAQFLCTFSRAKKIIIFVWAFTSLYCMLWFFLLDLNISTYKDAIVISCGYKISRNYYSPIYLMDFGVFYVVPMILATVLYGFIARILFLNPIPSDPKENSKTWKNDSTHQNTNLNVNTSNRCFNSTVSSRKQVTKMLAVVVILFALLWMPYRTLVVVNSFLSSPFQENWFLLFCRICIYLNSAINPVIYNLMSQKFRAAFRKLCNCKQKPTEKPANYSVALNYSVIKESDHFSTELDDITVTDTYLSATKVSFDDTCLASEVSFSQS

CCCCN1CCC(COC(=O)c2cc(Cl)c(N)c3c2OCCO3)CC1
active: Potency [4] 10 µM | Potency [5] 12.6 µM | Potency [6] 8.91 µM | Potency [7] 7.08 µM | Potency [19] 2.24 µM
inactive: Potency [1] | outcome [2] | Potency [3] | outcome [8] | outcome [9] | Potency [10] | Potency [11] | Potency [12] | Potency [13] | outcome [14] | outcome [15] | activation [16] 1.19% | outcome [17] | Potency [18]
